Data: the supplement of paper PMC3334620
In all, about 33,000 sequences were measured (“E-score (-0.5 to 0.5)”: median about -0.011, highest 2% from about 0.28 on). This excerpt belongs to a sample that is enriched for the highest values.

target: T1, Gcr1 (UniProt P07261); assay: PBM E-score (8-mer binding enrichment) (E-score (-0.5 to 0.5)); higher = stronger / more preferred TF binding; settings: protein concentration: 100 nM; construct: GST-full length
T1 sequence: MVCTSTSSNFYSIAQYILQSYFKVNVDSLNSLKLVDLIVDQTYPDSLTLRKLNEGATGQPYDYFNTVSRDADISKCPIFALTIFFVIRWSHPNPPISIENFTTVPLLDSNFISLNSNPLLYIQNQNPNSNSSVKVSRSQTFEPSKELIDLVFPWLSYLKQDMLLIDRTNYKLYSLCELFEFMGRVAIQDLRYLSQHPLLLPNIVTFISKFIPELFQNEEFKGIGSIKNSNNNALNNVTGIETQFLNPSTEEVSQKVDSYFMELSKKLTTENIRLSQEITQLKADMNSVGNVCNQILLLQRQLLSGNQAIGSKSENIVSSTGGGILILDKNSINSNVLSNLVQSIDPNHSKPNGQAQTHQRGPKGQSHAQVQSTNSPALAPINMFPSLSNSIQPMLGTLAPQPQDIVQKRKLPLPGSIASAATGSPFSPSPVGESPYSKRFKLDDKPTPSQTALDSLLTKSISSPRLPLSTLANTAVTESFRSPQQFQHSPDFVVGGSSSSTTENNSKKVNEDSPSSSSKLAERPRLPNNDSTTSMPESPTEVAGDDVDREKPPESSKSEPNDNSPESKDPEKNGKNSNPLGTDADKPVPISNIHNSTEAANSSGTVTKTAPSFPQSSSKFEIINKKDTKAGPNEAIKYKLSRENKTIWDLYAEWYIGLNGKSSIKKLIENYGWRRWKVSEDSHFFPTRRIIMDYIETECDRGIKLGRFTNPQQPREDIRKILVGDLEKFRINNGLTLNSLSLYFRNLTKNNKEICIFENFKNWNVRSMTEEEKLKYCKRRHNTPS
Procedure: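 Universal 'all 10-mer' protein binding microarrays (Agilent AMADID 015681) probed with GST-tagged S. cerevisiae TFs (full-length or DBD) made by in vitro transcription/translation (PURExpress), about 100-200 nM. Bound TF was detected with fluorescent anti-GST. Each ungapped 8-mer (which stands for itself and its reverse complement) is scored by the PBM enrichment score (E-score), a modified Wilcoxon-Mann-Whitney statistic from -0.5 to +0.5, computed with the Universal PBM Analysis Suite. Scale: above 0.35 generally sequence-specific binding.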

Sequence	PBM E-score
AAGTTCCT	0.163
GCCATCCC	-0.173
AGAGCATG	-0.0857
CGGAATAA	-0.168
AACGTCTT	0.158
CGGTGCCA	0.00263
CAAGGAAG	0.143
CCGGCTTA	-0.0254
CGTGCATC	0.00547
AAGATATT	0.125
CGGCTGCA	0.0568
GGTATCGA	0.00098
TCAACTAA	-0.00686
CAGGCCGA	-0.0271
CAGGAAGA	0.0842
CTGGATAC	0.135
GCCCGGCA	-0.0489
AAAGCGCG	-0.0766
GACAGCTA	-0.113
AGGCTATC	-0.243
CCTGGGCA	-0.022
GCGGAACA	-0.172
AGAGCTGG	-0.143
GGGCCAAC	-0.13
CGCAGCTC	0.09

Sequence	PBM E-score
GATCCTGA	0.0899
AGCAACCC	0.00142
ATGGAACG	-0.0103
AGCTAAAC	-0.126
ACTCTTCT	0.0323
AACGCCTA	-0.0917
GGGTGATA	0.0068
CGGGCATC	0.282
AAGCAGGT	0.161
GAAGCCGA	0.401
AGCAGCCT	0.369
AGGGCTTG	-0.209
CAGATAGA	0.0277
AACCATAG	-0.00302
TATGAAAA	0.131
CGAAGCTA	0.198
GCTGCCAA	0.31
ATGAATCC	0.0178
CCCGACGG	-0.158
CTGGAACC	0.375
ACCGGACG	0.32
TGCTTCCA	0.146
AGTGGACC	-0.0505
AGTGGAGG	0.082
ATTCCACG	0.0676

Sequence	PBM E-score
ATTACAGG	0.355
CGGATGCC	0.404
ATGGAATA	0.0994
GCAGATTA	0.0499
CGCATCCG	0.221
AAAGCTCC	-0.0149
ACCTGAGA	-0.038
ACCTCTAA	0.16
AAATCGTT	-0.0365
GAGGAATA	-0.146
CCCATTTC	-0.0272
CCCAGTCC	-0.0352
AGTGGCTG	0.312
CAGTGCCA	-0.0969
AGTTGAAT	-0.0577
CGGGTGCA	0.0724
AGGCACCT	0.16
AGGGAAAA	0.108
GCGCATCC	0.331
ATTCAGCC	0.0229
CCATCCAC	-0.0219
GAACCCAA	0.167
GTATCTAA	0.16
AGCTAGGA	0.0251
GATTCCAC	0.382

Sequence	PBM E-score
ATAAGAAC	0.269
GCCAGGTA	0.0834
AACCCTGT	-0.0296
GACATCCC	0.0126
GGAAGCGA	0.175
CGAACCCC	0.0243
CCGCAGCG	0.0315
AAAAGGAT	-0.00496
GATTAAGC	0.0627
CATTAAAA	0.306
CTCAATAC	-0.00463
ATTCCTAA	0.284
GACTGGCC	-0.151
GGAGCCAC	0.289
CAATTGGG	-0.0107
TATTTAAA	0.243
CCATTTTA	0.23
ACATTCCT	0.0561
AGAGGATA	-0.0247
TCCACAAA	0.288
AGTTCGAA	-0.0147
CCAGAAGC	0.357
GAAGCTAA	0.312
AGGAGTCA	-0.0283
TAGCCCCA	0.139

Sequence	PBM E-score
CGTGGGCC	-0.23
GTACCTAC	-0.0043
TCAGGCCA	-0.118
ATAGTAGG	0.051
GCGGGGCC	0.131
TTCCTAAA	0.36
GGAACCAC	0.284
GGATCCAA	0.299
AGCATCTC	0.121
AGAACCCA	0.234
CACCTTAG	0.141
AGCACCTA	0.241
AATCTGGA	0.257
ATCCACTG	0.0833
AACCACTA	0.241
GAACGCTA	-0.111
CCGCCCTA	-0.0561
GGTGCCCA	0.382
GTTTACCA	-0.022
ATGTGAAA	-0.0826
ACTGGATC	0.316
GATGCCGC	0.267
CGGCATCA	0.223
ACAGTGGC	0.00948
CGGATTGA	-0.116

Sequence	PBM E-score
TGGACCCA	0.104
GCGCCTAA	0.407
CGGGCGTC	0.307
CGGGTGTC	-0.116
AAGCAGAT	-0.03
ATGTTGTA	0.104
CTATTGGC	0.0102
GGCGGGGA	0.304
TAGAAACA	0.112
CGGAGCCG	0.0209
AACAGGTA	0.269
AGAGCAGC	0.0483
ATACGTAA	0.053
ATGGCACC	0.201
ACGCTTCG	-0.0461
GAAGCCGC	0.439
GCGCTTAC	-0.17
ACTAATGC	0.0263
AGACGAAG	0.335
ACTGCCTA	0.0876
AGGCTCCA	0.263
CGGGAAGA	0.0397
CCATCGTA	-0.145
CAGATGCC	0.217
GGGCACGA	0.0341

Sequence	PBM E-score
ATTTGGGA	0.301
AAGCTGCT	0.185
TCGCACCA	0.0244
CACAATGA	0.0838
GGTTTCCA	0.119
AGTGGACA	-0.0203
AAGCTTCA	-0.0647
CAAGTCAA	-0.0468
TGCATCCA	0.182
AACTTCCC	-0.0101
ACCCACAC	-0.0404
GCATCCAC	0.452
GGTCGAGA	-0.0372
CAGGGAGG	-0.257
AGCTTATG	0.0485
CCGGATTA	-0.0163
CGTTCCCC	-0.0544
ACCCCGCC	0.0633
CTGTATCC	0.207
CTCTGTTC	-0.0161
AATCCAAA	0.205
CCGGCAAC	0.318
AGCACCCG	0.282
CGGACACC	0.0465
ATCCTAAA	0.211

Sequence	PBM E-score
CACCTAAA	0.266
AAGCTTCC	0.353
GTTCTCAA	-0.129
CAGCACCC	0.277
CAGGGTGC	0.234
ATTCGAAT	0.0645
GAAGCCAC	0.417
AACCAGAG	0.0777
ATGCTAAC	0.139
AGGAGTCC	0.303
ATACAGGC	0.223
GGGAGCCA	0.387
GGCGCCAC	0.253
CGGGTGCC	0.377
ACTCGTTC	-0.0676
CCCTGTAC	-0.0614
CCATCCGA	-0.0665
GTAGGAAC	0.0386
CGCTCCCA	0.132
AGATCCCA	0.265
CAGCCCCG	-0.107
AGCCCCTA	-0.0303
CGAGTCCA	-0.051
CCCGAAAG	0.224
AAAGACTC	-0.195

Sequence	PBM E-score
AGGAAGCG	0.354
CCGTCCAC	0.016
ACCTATAG	0.161
CTTATAAC	-0.0336
ATAGGAAT	0.27
GCGTATAC	0.156
AGTGTCCA	0.057
ACGACGGG	0.00739
AAGGAATC	0.26
AGGCTTCC	0.436
GCCGGCTA	-0.145
CGGTATCC	0.282
CCGGCGCC	0.317
ATTAAAAC	0.113
ATGGGCCA	-0.112
AGGAACCT	0.38
CTTTGAGC	-0.149
CAGTGGTA	0.115
ATGGATGA	-0.0514
GATGGATA	0.0193
